# GalR3 antagonist: human GalR3 antagonism. inhibition, % at 3 µM. 0.44% of 360,000 active. HEK293 GalR3-CNG cAMP membrane potential fluorescence; galR3 body fused to GalR1 C-terminus. O60755;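 active = inhibition above the screen-wide average plus 3 SD, cut at about 13% in these data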;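 note: forskolin and galanin both at EC90 stimulate the cells; cAMP rise reported by CNG channel membrane potential dye signal; 0% = forskolin plus galanin with DMSO and 100% = forskolin alone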
# HIV Env fusion: blocks HIV Env-driven cell-cell fusion; HeLa-JRFL Env/CEM21 cell fusion, luciferase; inhibition, % at 12.3 µM; 1.1% of 360,000 active; AID 651610;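 active = mean replicate inhibition score of at least 50 and every replicate individually at or above 50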;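 note: 0% = plate neutral controls and 100% = maraviroc near 300 nM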
# Gli-Sufu antag: blocks Gli-Sufu signaling in a luciferase reporter. inhibition, % at 5 µM. Sufu-KO-LIGHT fibroblasts, Gli luciferase reporter luminescence. 0.74% of 340,000 active. AID 588413;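 active = inhibition above about 55%, limit read from the data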;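 note: 0% = DMSO-treated cells and 100% = wells with medium but no cells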
# NR2F2 inh: inhibitors of human COUP-TFII (NR2F2); HEK293T NGFI-A luciferase reporter, luminescence; inhibition, % at 8.6 µM; 0.7% of 370,000 active;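 active = inhibition above a per-plate cutoff, mean inhibition of test wells between control levels plus 3 SD, cut at about 38% in these data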;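 note: cells cotransfected with COUP-TFII expression vector driving the NGFI-A reporter; 0% = median of COUP-TF2 test wells and 100% = reporter-only cells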
# Target sequence (P24468 whole entry, looked up): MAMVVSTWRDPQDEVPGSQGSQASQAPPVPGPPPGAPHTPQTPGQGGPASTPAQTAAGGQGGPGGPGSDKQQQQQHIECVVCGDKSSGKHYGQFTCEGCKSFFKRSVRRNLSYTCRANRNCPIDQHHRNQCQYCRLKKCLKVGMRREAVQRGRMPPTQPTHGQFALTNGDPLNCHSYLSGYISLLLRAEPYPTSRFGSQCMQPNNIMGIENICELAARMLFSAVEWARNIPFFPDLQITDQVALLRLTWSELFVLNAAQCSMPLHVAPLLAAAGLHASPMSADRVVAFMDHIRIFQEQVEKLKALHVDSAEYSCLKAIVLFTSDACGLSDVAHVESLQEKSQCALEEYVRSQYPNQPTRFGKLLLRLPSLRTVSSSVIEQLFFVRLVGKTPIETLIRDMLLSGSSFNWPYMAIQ
# aDG glyco up: increases alpha dystroglycan glycosylation; Pro5-aDG cells, alpha-DG glycosylation AlphaScreen (IIH6); 0% Pro5, 100% B10-LARGE cell signal; activation, % at 10 µM; 0.22% of 360,000 active;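 active = activation of at least 8% versus controls, or a plate z-score of at least 8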;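 note: Pro5 are CHO cells carrying HIG-tagged alpha-DG that lacks glycosylation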
# Gal4-VP16 ctr: counter-screen for COUP-TFII antagonists: inhibitors of VP16; 25% of 2,500 active; AID 687007; shares compounds with NR2F2 inh; HEK293 Gal4-VP16 luciferase reporter, luminescence; inhibition, % at 8.5 µM; in the data active = inhibition above about 13%
# COUP-TFII conf: confirmation of human COUP-TFII (NR2F2) inhibitors. shares compounds with NR2F2 inh. AID 687008. inhibition, % at 8.5 µM. 45% of 2,500 active. HEK293 NGFI-A luciferase reporter, luminescence;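 active = mean inhibition over three repeats above a set limit taken from the earlier primary screen, cut at about 38% in these data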;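 note: 100% = cells given the luciferase reporter alone without the COUP-TF2 vector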
# * hit, by the source's call; x = no result given; [ ] = remark or other dose. Most compounds without a hit are left out; they make up all but 2.1% or so of the library.
SMILES,GalR3 antagonist,HIV Env fusion,Gli-Sufu antag,NR2F2 inh,aDG glyco up,Gal4-VP16 ctr,COUP-TFII conf
COc1cc(/C=C2\COC/C(=C\c3cc(OC)c(OC)c(OC)c3)C2=O)cc(OC)c1OC,-1,110*,55*,60*,0,92*,103*
Cc1cc(C(=O)CSc2ccc(F)cc2)cc(C)c1OC(=S)N(C)C,-1,x,-8,73*,0,57*,85*
COc1cccc(S(=O)(=O)NCc2ccc(C(=O)Nc3ccc(Cl)cc3)cc2)c1,-4,43,-6,24,0,x,x
Cn1c(SCCCC(=O)c2ccc(F)cc2)nnc1-c1ccncc1,-3,x,20,16,0,x,x
C[C@@H]1CCCCO[C@H](CN(C)C(=O)Nc2ccc3c(c2)OCO3)[C@H](C)CN([C@H](C)CO)C(=O)c2cc(N(C)C)ccc2O1,x,1[16.7 µM],x,x,x,x,x
COc1cccc(-c2nnc(SCc3cc(C)ccc3C)n2Cc2ccco2)c1,x,x,x,41*,x,9,11
CCS(=O)(=O)Nc1ccc2c(c1)C(=O)N(C)[C@H]1CC[C@@H](CC(=O)Nc3ccccc3)O[C@@H]1CO2,x,16[16.7 µM],x,x,x,x,x
C=CCn1c(SCc2ccc3c(c2)OCO3)nc2scc(-c3ccco3)c2c1=O,0,-64,7,7,0,x,x
C[C@H](CO)N1C[C@H](C)[C@H](CN(C)C(=O)c2ccccn2)Oc2cc(C#CC3CC3)ccc2S1(=O)=O,x,7[16.7 µM],x,x,x,x,x
CN1c2ccccc2C(C)(C)[C@]12C=Cc1cc(O)ccc1O2,-4,x,49,43*,0,-7,3
CN1[C@H](Cc2ccccc2)COc2cc(N3CCCC3)ccc2S1(=O)=O,x,x,x,55*,x,4,9
O=C(O)c1ccc(NC2=C/C(=N/S(=O)(=O)c3cccs3)c3ccccc3C2=O)cc1,-4,18,x,0,1,x,x
COc1ccc(-c2csc(NC(=O)C3=NN(c4ccccc4)C(=O)CC3)n2)cc1,-2,30,2,49*,1,-25,19
CC(C)C[C@H]1CN([C@@H](Cc2ccc(O)cc2)CN2CCC[C@@H]2CN2C(=S)NC[C@@H]2Cc2ccccc2)C(=S)N1CC1CCCCCC1,-4,14,x,5,1,x,x
O=C(CCc1ccc(S(=O)(=O)NCCc2ccccc2)cc1)N1CCN(Cc2ccc3c(c2)OCO3)CC1,-4,77*,x,55*,0,10,33
CN(C)C(=O)/C(=C/c1cn(-c2ccccc2)nc1-c1cccc([N+](=O)[O-])c1)NC(=O)c1ccccc1,0,-16,-1,6,0,x,x
C[C@@H]1CN([C@@H](C)CO)C(=O)c2cc(NC(=O)C3CCCCC3)ccc2O[C@@H](C)CCCCO[C@H]1CN(C)C(=O)NC1CCCCC1,x,-24[16.7 µM],x,x,x,x,x
COc1ccc(-c2noc(CCC(=O)NCCCN3CCN(c4ccc(F)cc4)CC3)n2)cc1,-7,24,-9,11,2,x,x
COc1ccc(CCC(=O)Nc2ccc(C)c(S(=O)(=O)N(C)C)c2)cc1OC,-3,45,18,41*,1,1,15
CCCCCc1cc(O)c2c(C)cc(=O)oc2c1,-6,6,11,41*,1,-20,-3
CCOC(=O)c1c(-c2ccccc2)csc1NC(=O)CSc1nc(N)cc(N)n1,-2,x,26,61*,1,7,27
CCCNC(=O)C[C@@H]1C[C@H]2c3cc(NC(=O)c4cccnc4)ccc3O[C@H]2[C@@H](CO)O1,x,11[16.7 µM],x,x,x,x,x
COc1ccc(C(=O)CSc2cc(C)nc(SCC(=O)c3ccc(C)cc3)n2)cc1,-4,x,3,4,0,x,x
Cc1ccccc1S(=O)(=O)N1C[C@H](O)COC[C@H]2O[C@H](CC(=O)O)CC[C@@H]21,x,-32[16.7 µM],x,x,x,x,x
Cc1c(C(=O)NCc2ccc(Cl)c(Cl)c2)sc(=O)n1Cc1ccc(S(C)(=O)=O)cc1,-3,50,x,85*,0,-8,4
SMILES,GalR3 antagonist,HIV Env fusion,Gli-Sufu antag,NR2F2 inh,aDG glyco up,Gal4-VP16 ctr,COUP-TFII conf
CCOC(=O)c1c(NC(=S)Nc2ccccc2)sc(C)c1C,-4,x,-8,3,0,x,x
CC[C@]12c3[nH]c4ccc(Cl)cc4c3CCN1C(=O)[C@@H](CC(=O)NCc1ccco1)C[C@@H]2C(=O)N1CCN(C(=O)C2CC2)CC1,-4,-11,-12,-8,0,x,x
COc1ccccc1NC(=O)N[C@@H]1C=C[C@H](CC(=O)NCc2ccc(Cl)c(Cl)c2)O[C@H]1CO,x,13[16.7 µM],x,x,x,x,x
C[C@@H]1CN([C@@H](C)CO)C(=O)Cc2cc(NC(=O)c3ccncc3)ccc2O[C@H]1CN(C)S(C)(=O)=O,x,-30[16.7 µM],x,x,x,x,x
O=C(c1ccncc1)c1ccc(N2CCN(C3CC(=O)N(Cc4cccs4)C3=O)CC2)cc1 (configuration not stated),-6,25,-2,38*,0,3,23
Cc1ccc2[nH]c3c(NCc4ccco4)ncnc3c2c1,-8,44,25,47*,4.7*,-139,-24
Cc1ccccc1-n1ncc2c(SCC(=O)NC3CCCC3)ncnc21,-9,11,22,46*,1,-6,24

# Bioassay records from PubChem BioAssay.
